From PubChem BioAssay AID1211 (NMMLSC, 2008) come the findings set out here.

Values without a mark were called inactive. The source made the active and inactive calls. How the calls were made is not given here.

Chain of Estrogen receptor (Homo sapiens) (P03372 whole entry, looked up): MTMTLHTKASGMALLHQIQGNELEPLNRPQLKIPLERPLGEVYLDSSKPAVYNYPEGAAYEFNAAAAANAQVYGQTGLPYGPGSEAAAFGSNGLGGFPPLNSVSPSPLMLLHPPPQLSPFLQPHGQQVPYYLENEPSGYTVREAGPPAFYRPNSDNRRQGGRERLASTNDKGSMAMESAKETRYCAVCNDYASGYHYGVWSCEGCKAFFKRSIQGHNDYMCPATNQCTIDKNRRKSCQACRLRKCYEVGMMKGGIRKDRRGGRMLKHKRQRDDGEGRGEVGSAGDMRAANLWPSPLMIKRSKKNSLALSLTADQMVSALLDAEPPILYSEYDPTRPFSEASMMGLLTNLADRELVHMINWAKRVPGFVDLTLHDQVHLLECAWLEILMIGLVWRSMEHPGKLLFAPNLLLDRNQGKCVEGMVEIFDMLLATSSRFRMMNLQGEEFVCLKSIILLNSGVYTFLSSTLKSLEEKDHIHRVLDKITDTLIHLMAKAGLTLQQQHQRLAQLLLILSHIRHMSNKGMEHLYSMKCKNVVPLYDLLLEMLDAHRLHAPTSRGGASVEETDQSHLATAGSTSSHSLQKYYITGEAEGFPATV

The test addresses Estrogen receptor (Homo sapiens) (UniProt P03372). In words: displacement of fluorescent estrogen from ERalpha – cell-based, Cos7 ERalpha-GFP, flow cytometry, primary screen (AID 1211).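 Further: 0% = DMSO vehicle wells and 100% = no E2-Alexa633 signal left.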 Conditions: fluorescent ligand competition, at 10 µM, active compounds read high. For orientation: Flow cytometry measures light scatter and fluorescence of single cells or particles in a stream.
As for `C[C@H]1CCC[C@@H](O)CCC/C=C/c2cc(O)cc(O)c2C(=O)O1`, the inhibition of ligand binding is 67% (active).
As for `COc1cc2c(cc1OC)CC(C)(C)NC2`, the inhibition of ligand binding is 3%.
As for `COc1ccc(C2(CN)CCCC2)cc1`, the inhibition of ligand binding was 21%.
Turning to `CC(=O)c1ccc2c(c1)C1C(Cl)C(Sc3ccccc3[N+](=O)[O-])CC1C(c1ccccc1)N2` (stereo unspecified), the inhibition of ligand binding was 69% (active).
In the case of `COc1ccc(CC2NCCc3cc(OC)c(OC)cc32)cc1OC` (stereo unspecified), the inhibition of ligand binding is 7%.
On to `Cc1ccc2c(c1Cl)NC(C(=O)O)C1CC(Sc3ccccc3[N+](=O)[O-])C(Cl)C21` (stereo unspecified), for which the inhibition of ligand binding was 0%.
Then `Cc1ccc(S(=O)(=O)Cc2ccc(C(=O)N3CCC4(CC3)OCCO4)o2)cc1`, with 31%; and `COc1ccc2[nH]cc(CCN=C(N)N)c2c1`, with 1%; and `CC1(C)CC(CCNCc2ccc3c(c2)OCO3)(Cc2ccccc2)CCO1` (stereo unspecified), with 0%.
On to `COc1ccc(Cn2c(N)c(C(=O)NCc3ccco3)c3nc4ccccc4nc32)cc1`, for which the inhibition of ligand binding was 26%.
Then `O=C(O)c1ccc2c(c1)C1C(Cl)C(Sc3ccccc3[N+](=O)[O-])CC1C(c1cccc([N+](=O)[O-])c1)N2` (stereo unspecified), with 0%; and `CC(=O)c1ccc2c(c1)C1C(Cl)C(Sc3ccccc3[N+](=O)[O-])CC1C(c1ccccc1[N+](=O)[O-])N2` (stereo unspecified), with 79% (active); and `N=c1c[n+](CCc2ccc(O)cc2)[n-]o1`, with 7%.
For the compound `CCOc1ccccc1N1C(=O)NC(=O)C(CCc2ccncc2)(CCc2ccncc2)C1=O`, the inhibition of ligand binding is 59%.
Turning to `COc1ccc(C2(CN)CCCC2)cc1OC`, the inhibition of ligand binding was 2%.
Then `NC(=O)c1ccc(N=Nc2c(O)[nH]c(=O)[nH]c2=O)cc1`, with 28%; and `O=C(O)c1cccc2c1NC(C(=O)O)C1CC(Sc3ccccc3[N+](=O)[O-])C(Cl)C21` (stereo unspecified), with 0%.
Regarding `CCNCC1(c2ccc(OC)c(OC)c2)CCCC1`, the inhibition of ligand binding is 17%.
As to `O=C1C2CCN(CC2)C1Cc1ccc(O)cc1` (stereo unspecified), the inhibition of ligand binding was 0%.
`CC(=O)c1ccc2c(c1)C1C(Cl)C(Sc3ccccc3[N+](=O)[O-])CC1C(C(=O)O)N2` (stereo unspecified): the inhibition of ligand binding is 0%.
`O=C(O)c1cccc2c1NC(c1cccc([N+](=O)[O-])c1)C1CC(Sc3ccccc3[N+](=O)[O-])C(Cl)C21` (stereo unspecified): the inhibition of ligand binding is 62%.
